CHX counter: counter-screen for Shiga toxin inhibitors: cycloheximide protein synthesis inhibition. cell reporter, cycloheximide protein synthesis inhibition counterscreen. max response, %. hit rate 12% among 300,000; in the data active = max response mostly above about 13%, no sharp cut-off; inactive = mostly below about 14%; also: read at 38.3 µM for the half of the compounds with a filed dose; 0% is about no effect
SARS PLP yeast: SARS-CoV PLP inhibition in yeast. hit rate 0.19% among 330,000. Potency, µM (titrated, usually from 32.9 µM), inactives show at the highest dose activity, positive = growth rescue, actives largely listed as activators. AID 485353. S. cerevisiae expressing SARS-CoV PLpro, growth rescue; calls by dose curve; also: potency is read from the fitted curve at half-maximal effect; 0% is about no effect; nearly all actives have a fitted effect of over 55% in size
Shiga toxin inh: inhibitors of Shiga toxin in Vero cells. hit rate 9.2% among 290,000. Vero cells, Shiga toxin protein synthesis inhibition reporter. AID 2315. inhibition, % at 38.7 µM; in the data active = inhibition mostly above about 28%, no sharp cut-off; inactive = mostly below about 43%; also: 0% is about no effect
Pf growth 96h: P. falciparum growth inhibition at 96 hours. AID 504834. P. falciparum luciferase reporter growth, 96 h. Potency, µM (series often up to 28.7 µM), inactives show top-dose activity change, negative = inhibition, most hits filed as inhibitors. hit rate 6.9% among 320,000; also: potency is read from the fitted curve at half-maximal effect; % is scaled to controls: 0 for no effect and ±100 for the full control effect
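96 h incubation, 37 C, 5% CO2, of luciferase-reporter P. falciparum-infected RBCs (2% hematocrit, 0.05% parasitemia final) with test compounds; endpoint luminescence.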
Pf growth 48h: P. falciparum growth inhibition at 48 hours (one generation). hit rate 5.9% among 310,000. P. falciparum luciferase growth in erythrocytes, 48 h. Potency, µM (top dose mostly 28.7 µM), for inactives: at the highest dose activity change, negative = inhibition, usual class: inhibitors; also: potency is read from the fitted curve at half-maximal effect; % is scaled to controls: 0 for no effect and ±100 for the full control effect
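Luciferase-expressing parasites in RBCs, 2% Hct / 0.1% parasitemia final; RPMI 1640 + 0.5% Albumax; 37 C, 5% CO2, one generation; luminescence read-out, lower signal = inhibition.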
AMA1 RON2 block: inhibitors of Plasmodium falciparum AMA1-RON2 interaction. AlphaScreen AMA1-biotinylated RON2 peptide binding. Potency, µM (highest dose often 58.2 µM), for the others: top-dose activity change, negative = inhibition, usual class: inhibitors. hit rate 0.2% among 360,000;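 also: potency is read from the fitted curve at half-maximal effect; 0% = vehicle wells and -100% = peptide control; nearly all actives have a fitted effect of over 45% in size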
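AMA1 (3D7) with his tag at 25 nM final met compounds first, then biotinylated RON2 peptide at 25 nM; detection used donor plus acceptor beads, 10 µg/mL apiece, read by AlphaScreen after 30 min at room temperature.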
The depositor's hits bear a star; ? = inconclusive; · = not tested or not shown. The list is not random: actives were taken first. Their share in the collection is about 19%. Unless noted, calls follow the shape of the dose curve; as a rule, active = well fitted curve in the direction sought with a large enough effect; inconclusive = small, poorly fitted or top-dose-only effect, or another doubt; inactive = no such curve, though single readings can be large; an effect the other way counts as inactive or inconclusive.

SMILES	CHX counter	SARS PLP yeast	Shiga toxin inh	Pf growth 96h	Pf growth 48h	AMA1 RON2 block
Cc1cccc(-n2c(O)c(C=Nc3ccc(O)cc3)c3ccccc3c2=O)n1	-1	3%	-9	-34%	-13%	-8%
CN(Cc1ccccc1)C(=O)COC(=O)c1ccc2c(c1)OCO2	33*	-7%	54*	35%	45%	-8%
COc1ccccc1/C=C1\SC(=S)N(CCC(=O)Nc2cc(C)on2)C1=O	-6	0%	-10	9.3µM*	-7%	3%
CC1(C(=O)NCc2ccccc2Br)CCN1C(=O)C1(c2ccc(Cl)cc2)CC1 (stereo not drawn)	·	·	·	·	·	-3%
CCC(=O)Nc1ccc(-c2csc(C)n2)cc1	23*	-24%	31	36%	93%	15%
O=C(C1CCN(S(=O)(=O)N2CCOCC2)CC1)N1CCc2ccccc21	6	9%	13	?	31%	0%
COc1ccc(Nc2nnc(SCC3CCCO3)s2)cc1 (stereo not drawn)	24*	-4%	54	?	0%	8%
O=C(COc1ccc(F)cc1)Nc1nnc(S(=O)(=O)N2CCCC2)s1	-3	4%	-3	-3%	-8%	1%
CCNC(=O)COc1ccc2ccccc2c1	71*	-14%	58*	2%	83%	-2%
CCCCN(C)CCNC(=O)C1CCN(S(=O)(=O)c2cccc3nsnc23)CC1	-2	-2%	-13	38%	-7%	6%
O=C(COC(=O)c1c2c(nc3ccccc13)CCCCC2)c1ccc(Cl)s1	9	-55%	78*	?	-26%	-31%
Cc1ccccc1NC(=S)Nc1ccccn1	26*	-3%	52*	?	?	11%
COc1ccccc1C(=O)Nc1ccc(S(=O)(=O)Nc2nccs2)cc1	0	0%	21	19%	14%	-4%
Cc1ccc(N/C=C/c2onc(C)c2[N+](=O)[O-])cc1	74*	1%	117*	95%	103%	-3%
Cc1ccccc1C(=O)Oc1cccc(Nc2ncnc3ccccc23)c1	·	·	·	·	·	2%
CC[C@]1(c2ccccc2OC)ON(c2ccccc2C(F)(F)F)C1=O	·	0%	·	0.41µM*	0.52µM*	36%
COc1ccc(OCC(=O)NC2CC(C)(C)NC(C)(C)C2)cc1	31*	10%	59	?	46%	7%
CCOC(=O)c1cc(-c2ccccc2)n(CC(=O)O)c1C	7	9%	-2	-7%	24%	-8%
O=C(CSc1nnc(CNC(=O)c2ccco2)o1)Nc1ccc(Br)cc1	15	-1%	-3	-10%	30%	7%
CSc1cccc(NC(=S)N2CCC(N(C)C3CCCC3)CC2)c1	6	-1%	-11	?	-7%	6%
N#Cc1ccsc1NC(=O)COC(=O)C1=NNC(=O)CC1	·	1%	·	66%	78%	17%
N#C/C(=C\C=C\c1ccccc1)C(=O)NCc1ccco1	20	-1%	38	15µM*	?	5%
O=C(CCCc1nc2ccccc2s1)NCc1ccccc1F	13*	2%	25	3%	15%	-10%
O=C(COC(=O)c1cccc(S(=O)(=O)N2CCCC2)c1)Nc1ccccc1Cl	·	-1%	·	2%	26%	-13%
CCn1cc(/C=C(\NC(=O)c2ccc(OC)c(OC)c2)C(=O)N2CCN(C)CC2)c2ccccc21	-3	-1%	-9	10µM*	?	-10%
SMILES	CHX counter	SARS PLP yeast	Shiga toxin inh	Pf growth 96h	Pf growth 48h	AMA1 RON2 block
COc1ccc(-c2oc3ccc(-c4cc(OC)c(OC)c(OC)c4)cc3c2-c2ccc(OC)nc2)cc1	-1	-3%	-2	3.3µM*	?	0%
O=C(/N=C1/c2ccccc2CN1c1ccccc1)Nc1ccccc1	11	-6%	12	?	10%	-27%
CN(C)c1c2ccccc2nc2c(F)c(F)c(F)c(F)c12	33*	-14%	57	?	-8%	-5%
Cc1ccc(C(C)NC(=S)NCc2ccc(F)cc2)cc1C (stereo not drawn)	8	-10%	-8	-2%	-18%	23%
O=C(Nc1ccc(F)cc1)/C(=C1/CCCCCN1)[N+](=O)[O-]	-2	-1%	20	0%	5%	-12%
CCCOC(=O)c1ccc(NC(=O)c2c(Cl)ccc(Cl)c2OC)cc1	-2	-60%	-3	24%	2%	14%
c1ccc(-c2nc3ccccc3[nH]2)nc1	72*	-47%	117*	138%	133%	27%
CCCN1CCC(Oc2cccc(C(=O)NCCc3ccccc3)c2)CC1	56*	·	72*	0%	?	-19%
O=C(C1CCC(C(=O)N2CCc3ccccc32)CC1)N1CCc2ccccc21 (stereo not drawn)	-2	3%	1	8.3µM*	2%	2%
COc1ccc(S(=O)(=O)N/N=C\c2ccc3c(c2)OCO3)c(OC)c1	2	-3%	-4	?	?	-9%
Cc1c(OCC(=O)NC2CC(C)(C)NC(C)(C)C2)ccc2c1oc(=O)c1ccccc12	10	3%	7	3.3µM*	3.7µM*	-8%
CC(Oc1ccc(F)cc1)C(=O)N(CCC1=CCCCC1)c1c(N)n(Cc2ccccc2)c(=O)[nH]c1=O (stereo not drawn)	·	-3%	·	9.3µM*	?	4%
O=C(COc1ccc2ccccc2c1)Nc1ccncc1	27*	-3%	27*	?	1%	0%
Brc1ccccc1-c1nnc(COc2ncnc3c2cnn3-c2ccccc2)o1	7	-1%	9	34%	39%	-4%
Cc1nn(C)c(C(=O)NNC(=S)NCC(C)C)c1Cl	-4	-8%	-8	?	-3%	53%
c1nc(NCC2(N3CCOCC3)CCCCC2)c2ccsc2n1	-1	-4%	1	?	?	0%
CC(=O)Nc1ccc(S(=O)(=O)Nc2cccc(NC(=O)c3ccco3)c2)cc1	-2	2%	-7	21%	-2%	6%
COc1cccc(C(=O)NCCS(=O)(=O)NCc2ccco2)c1	·	0%	·	66%	40%	0%
Fc1ccc(NC(=S)N2CCc3ccccc32)cc1	15*	7%	41*	?	-21%	1%
Cc1ccc(C(=O)c2coc3ccc(OCC(=O)O)cc23)cc1	22*	-1%	35*	·	6%	-5%
CC(C)NC(=O)c1cc(C2CCCCN2S(=O)(=O)c2cccc3cccnc23)on1 (stereo not drawn)	·	·	·	·	·	2%
